Measured values published in publication PMC4336329 (PLoS ONE, 2015).
Hit rate of the full screen: of about 310,000 compounds, about 14,000 (4.5%) showed an effect of 50% or more. Effects have a minus sign here. The sample as a whole holds a higher share of strong results than the screen did.

The compounds below were run against human ether-à-go-go-related gene (hERG) potassium channel (human, UniProt Q12809) (assay: primary screen, population patch clamp on CHO cells stably expressing hERG; higher = less effect of the substance).
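Note: peak tail current of the secondary pulse compared with the same well before compound.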

human ether-à-go-go-related gene (hERG) potassium channel, sequence (Q12809 whole entry, looked up): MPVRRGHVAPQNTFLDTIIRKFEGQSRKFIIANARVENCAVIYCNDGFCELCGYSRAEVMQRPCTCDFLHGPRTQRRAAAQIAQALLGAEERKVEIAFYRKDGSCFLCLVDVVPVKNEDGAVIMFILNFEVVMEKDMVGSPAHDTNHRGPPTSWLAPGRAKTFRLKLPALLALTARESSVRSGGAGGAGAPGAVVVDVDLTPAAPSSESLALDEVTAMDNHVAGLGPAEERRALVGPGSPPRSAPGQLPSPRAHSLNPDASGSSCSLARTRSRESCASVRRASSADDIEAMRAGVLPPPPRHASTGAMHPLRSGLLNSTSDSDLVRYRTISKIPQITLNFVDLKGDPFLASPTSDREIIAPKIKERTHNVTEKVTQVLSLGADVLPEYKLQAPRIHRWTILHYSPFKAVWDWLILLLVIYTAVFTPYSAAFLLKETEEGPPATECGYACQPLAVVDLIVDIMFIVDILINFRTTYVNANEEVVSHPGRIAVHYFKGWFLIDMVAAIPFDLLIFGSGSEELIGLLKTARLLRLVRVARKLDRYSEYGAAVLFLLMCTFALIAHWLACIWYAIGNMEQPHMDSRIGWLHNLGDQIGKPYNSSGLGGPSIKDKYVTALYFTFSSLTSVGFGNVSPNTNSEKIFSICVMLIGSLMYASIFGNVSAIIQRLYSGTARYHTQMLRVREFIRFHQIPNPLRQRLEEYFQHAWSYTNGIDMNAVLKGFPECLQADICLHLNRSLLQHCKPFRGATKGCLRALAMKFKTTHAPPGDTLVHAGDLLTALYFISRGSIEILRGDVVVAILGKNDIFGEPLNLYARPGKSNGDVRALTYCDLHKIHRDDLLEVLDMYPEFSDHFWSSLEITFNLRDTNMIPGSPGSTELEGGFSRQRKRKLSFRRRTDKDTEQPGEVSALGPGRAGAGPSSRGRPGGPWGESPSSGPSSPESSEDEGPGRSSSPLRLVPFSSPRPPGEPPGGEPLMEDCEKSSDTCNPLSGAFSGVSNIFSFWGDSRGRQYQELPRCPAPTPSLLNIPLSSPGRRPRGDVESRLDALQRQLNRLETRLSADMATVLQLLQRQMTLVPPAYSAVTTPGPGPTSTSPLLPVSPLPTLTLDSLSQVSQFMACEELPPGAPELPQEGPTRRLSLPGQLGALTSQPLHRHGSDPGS

SMILES | hERG current change (%, negative = inhibition) at 10uM
O=C(O)C1CC(=O)N(c2ccc(F)c(F)c2)C1 (stereo not drawn) | 13%
COc1ccc(-c2nnc3sc(-c4ccco4)nn23)cc1OC | 3.81%
O=C1CN(C(=O)CSc2nc3ccccc3c(=O)n2CCCN2CCOCC2)c2ccccc2N1 | -19.7%
O=C(OCc1ccccc1Cl)c1cc([N+](=O)[O-])ccc1N1CCOCC1 | -23.1%
O=C(O)C(=O)O.c1ccc(COc2ccc(OCCCN3CCCCC3)cc2)cc1 | -78.3%
COc1cc(CNC(C)(C)CO)cc(Br)c1OCc1ccc(Cl)cc1.Cl | -45.7%
C/C(=N\NC(N)=S)c1cccnc1 | 2.44%
COc1ccc(C(=O)NCc2ccc3c(c2)OCO3)cc1S(=O)(=O)N(C)Cc1ccccc1 | -12.3%
OCCCNc1nc(-c2ccc(Br)cc2)nnc1-c1ccc(Cl)cc1 | -52.3%
Cl.OCCN1CCN(CC(O)COc2ccc(Cl)cc2)CC1 (stereo not drawn) | -20.6%
COC(=O)CCSc1cc([N+](=O)[O-])cc2c1c(C1OCCS1)nn2-c1ccccc1 (stereo not drawn) | 3.61%
Cc1nc2c(-c3ccc(F)cc3)cnn2c(N)c1-c1ccc(F)cc1 | 23.3%
COc1ccc(C(=O)c2c3ccc(OC)cc3[n+]([O-])n2Cc2ccc(C(N)=O)cc2)cc1 | -42%
CC(C)(C)c1ccc(OCCCN2CCCC2)cc1 | -56.4%
Cc1[nH]c2c(C(=O)N3CCCC(CCC(=O)NCc4ccccc4F)C3)cccc2c1C (stereo not drawn) | 3.39%
N=c1c2c(-c3ccccc3)c(-c3ccccc3)n(Cc3ccco3)c2ncn1CCCn1ccnc1 | -74.3%
O=C(Nc1ccc(-c2csc(Nc3cccc(C(F)(F)F)c3)n2)cc1)c1cccc(C(F)(F)F)c1 | 9.98%
CSc1nnc(SCC(=O)N(C)c2c(N)n(Cc3ccccc3)c(=O)[nH]c2=O)s1 | 5.79%
CCCCC(CC)C(=O)Nc1ccc(Nc2ccccc2)cc1 (stereo not drawn) | -12.8%
CCOc1ccc(OCCC(=O)OCC(=O)NCc2ccc(Cl)cc2)cc1 | 8.85%
Cc1ccc2cc(C=C(C#N)C#N)c(N3CCCCC3)nc2c1 | 15.3%
CC(NC(=O)c1cc(-c2ccccc2)nc2ccccc12)C1CCCO1 (stereo not drawn) | -11%
CC(=O)Oc1c(C(=O)c2nnc(C)o2)c(=O)n(Cc2ccccc2)c2ccccc12 | 1.56%

SMILES | hERG current change (%, negative = inhibition) at 10uM
CCOCCCn1c(SCC(=O)N(C)C2CCS(=O)(=O)C2)nc2ccccc2c1=O (stereo not drawn) | -37.5%
Cc1cc(C)cc(NC(=O)C2C3C=CC4(O3)C2C(=O)N(CCCN2CCCCC2)C4C(=O)NC2CCCCC2)c1 (stereo not drawn) | 20.7%
Cc1ccc(C)c(NC(=O)c2cc3c([nH]c4ccccc43)c(C)n2)c1 | 5.7%
CC(Sc1nc(NC(C)(C)C)nc(N(C)C)n1)C(=O)Nc1ccccc1 (stereo not drawn) | 10.9%
CCN1CCc2nc(NC(=O)c3cc(F)c(F)cc3Cl)sc2C1 | -34.2%
Cc1sc2nc(CN3CCCCC3)nc(N3CCN(C(=O)c4ccco4)CC3)c2c1C | -75%
CC(C)N(C(=O)CN1CCC(c2nc3ccccc3[nH]2)CC1)C(C)C | -4.13%
CCCCC(O)(CCN1CCOCC1)c1ccc(Cl)cc1.Cl (stereo not drawn) | -66.5%
Cc1ccc(C(CNS(=O)(=O)c2ccc(Br)cc2)N2CCN(C)CC2)cc1 (stereo not drawn) | -72.4%
Cc1ccccc1NC(=O)CCN1CCN(Cc2ccccc2)CC1 | -27.2%
[O-][Cl+3]([O-])([O-])[O-].c1ccc(C[n+]2ccccc2)cc1 | -3.58%
CN(C)Cc1ccccc1Sc1ccccc1Br | -36.5%
Cc1ccc(CNC(=O)CSc2nc(C)cs2)cc1 | 15.4%
CN1C2CCC1CC(NC(=O)CSc1ccc(Cl)cc1)C2 (stereo not drawn) | -8.94%
O=C(NCCN1CCN(C(=O)c2c(F)cccc2F)CC1)C(=O)Nc1ccc(Cl)cc1 | -32.5%
Cc1ccc(C(CNC(=O)C(=O)Nc2ccc3c(c2)OCCO3)N2CCN(C)CC2)cc1 (stereo not drawn) | -55.5%
COc1ccc(-c2cc(O)cc(O)c2)cc1 | -3.33%
Cn1c(OCc2cccnc2)nc2c1c(=O)n(Cc1ccc(Cl)cc1)c(=O)n2C | -51.1%
CCn1c(-c2ccc(Cl)cc2)n[nH]c1=S | 13.2%
COC(=O)CNC(=O)CNC(=O)c1nn(-c2ccc(OC)c(OC)c2)c(=O)c2ccccc12 | 18.1%
C#Cc1cccc(C(=O)NC2CCCN(C3Cc4ccccc4C3)C2)c1 (stereo not drawn) | -64.4%
O=C1OCCC1Sc1nc2ccccc2c(=O)n1Cc1ccc(F)cc1 (stereo not drawn) | -75.5%
CC(C)Cc1ccc(C(C)C(=O)OCC(=O)c2c[nH]c3ccccc23)cc1 (stereo not drawn) | 3.98%

SMILES | hERG current change (%, negative = inhibition) at 10uM
COc1ccc(-n2c(Cc3cccn3C)nnc2SCC(=O)Nc2cccc(F)c2)cc1 | -54.3%
O=C(CN1C(=O)COc2ccccc21)NCCN1CCC(Cc2ccccc2)CC1 | -56.6%
Cl.Clc1ccccc1C(c1nnnn1Cc1ccco1)N1CCN(Cc2ccco2)CC1 (stereo not drawn) | -27.6%
COc1ccc(NC(=O)c2ccc(Cn3cc(Cl)cn3)cc2)cc1 | 1.21%
Nc1nc(CN2CCC(Cc3ccccc3)CC2)nc(Nc2ccccc2)n1 | -82%
CCOc1ccc(NC(=O)CSc2nnc(C3CC3)n2C2CC2)cc1 | -15.7%
COCCNS(=O)(=O)c1cc(C(=O)O)ccc1OC | 15.9%
Cc1ccc(NC(=S)N(CCN(C)C)Cc2cc3cc(C)ccc3[nH]c2=O)cc1 | -43.5%
CCc1cc(=O)oc2cc(OS(C)(=O)=O)ccc12 | -5.44%
O=C(CCC(=O)N1CCN(c2ccc(F)cc2)CC1)c1ccccc1 | -12.7%
O=C(Nc1nnc(Cc2ccc(Cl)cc2)s1)c1cccnc1 | 13.9%
CCOC(=O)CCCn1nc(C)n2c(cc3sccc32)c1=O | -21.6%
COc1ccc(C(C(=O)NC2CCCCC2)N(C(=O)c2snc(C(N)=O)c2N)c2ccccc2OC)cc1 (stereo not drawn) | 11.4%
COc1ccc2c(Cl)c(-c3nnc4n3CCCCC4)sc2c1 | -51.2%
O=C(NNc1ccc(Cl)cc1)C1CCC1 | 16.6%
CCOc1ccc(N2CC(C(=O)NCCc3ccc(S(N)(=O)=O)cc3)CC2=O)cc1 (stereo not drawn) | 12.1%
O=[N+]([O-])c1ccc(NCc2ccccn2)nc1 | -5.06%
OCCC1CN(Cc2cccn2-c2cccnc2)CCN1C1CCCCC1 (stereo not drawn) | -28.1%
O=C(c1ccco1)N1CCN(S(=O)(=O)c2cccc([N+](=O)[O-])c2)CC1 | -20.7%
O=C1N=C(N2CCCC2)S/C1=C\C=C\c1ccccc1 | -32.4%
COc1cccc(NC(=S)N(CCN(C)C)Cc2cccs2)c1 | -10.5%
CCCCNC(=O)c1nn(-c2ccccc2OC)c(=O)c2ccccc12 | -4.46%
Cc1cc(NC(=O)CN2C(=O)NC(C)(c3ccccc3)C2=O)no1 (stereo not drawn) | -55.5%

SMILES | hERG current change (%, negative = inhibition) at 10uM
Cc1nc(NNC(=O)c2ccccc2)cc(-c2ccccc2)n1 | 3.7%
CCCCCCSc1ccc([C@H]2N[C@@](Cc3ccccc3)(C(=O)OC)[C@H]3C(=O)N(C)C(=O)[C@@H]23)cc1OC.O=C(O)C(F)(F)F | 5.93%
NC(=O)c1ccc(Oc2ccc(C(N)=O)cc2)cc1 | 17.5%
CC(=O)n1cc([C@H]2C=C(C(=O)NCc3ccccc3)O[C@@H](OCc3ccc(CO)cc3)C2)c2ccccc21 | 15.6%
COc1ccc(/C=N/NC(=O)c2ccc(Br)cc2)cc1CN1CCOCC1 | -64.8%
CCN(CC)S(=O)(=O)c1ccc(C(=O)OCCN2C(=O)CCC2=O)cc1 | -7.82%
CCCOC(=O)c1ccc(NS(=O)(=O)c2cccs2)cc1 | -6.88%
CC(=O)N1c2ccc(S(=O)(=O)N3CCCC(C(=O)NCc4ccc(Cl)cc4)C3)cc2CC1C (stereo not drawn) | -2.85%
Cc1cccc(-c2ccc3ncnc(NCc4cccnc4)c3c2)c1 | -70.5%
CCOC(=O)N1CCN(CC(=O)Nc2ccc([N+](=O)[O-])cc2C(=O)Nc2ccccc2F)CC1 | -50.7%
COCCNC(=O)c1cccc(OC2CCN(Cc3ccccc3OC(F)F)CC2)c1 | 2.5%
O=C(c1cc(-c2cccs2)nc2ccccc12)N1CCN(S(=O)(=O)c2ccccc2)CC1 | -5.65%
Cc1ccc(COC(=O)c2cc(S(=O)(=O)N3CCCCC3)ccc2N2CCOCC2)cc1 | -13.9%
CCOc1ccc(CN2CCNC(=O)C2CC(=O)NCc2cc(C)n(C)n2)cc1 (stereo not drawn) | -1.95%
CCOC(=O)c1cc(C)sc1NC(=O)CN1CCN(C(=O)c2ccco2)CC1 | -72.8%
CCC(C)(C(=O)NC1CCCCC1)N(Cc1ccco1)C(=O)c1cnccn1 (stereo not drawn) | -11.3%
CC(C)(C)NC(=O)C(=O)NNC(=O)COc1ccc(Br)cc1 | 5.23%
Cc1ccc(-c2csc(NC(=O)c3c(C)noc3C)n2)cc1 | -31.7%
O=C(NC1CCCC1)C(c1cccs1)N(Cc1ccco1)C(=O)Cn1nnc(-c2cccs2)n1 (stereo not drawn) | 2.45%
C=CCn1c(COc2ccccc2)nnc1SCC(=O)O | -3.46%
CCN1CCN(c2cc(C)c3cc(NC(=O)c4ccc5c(c4)OCO5)ccc3n2)CC1 | -38.6%
